From the supplement of paper PMC11732987, “Enantioselective OTUD7B fragment discovery through chemoproteomics screening and high-throughput optimisation” (Communications Chemistry, 2025)

Key:
Assay in all cases: log2 ratio of Biotin-Ahx-Ub-VS probe labelling (fragment/DMSO); higher = less target engagement (more negative = stronger competition), active = hit call of the paper (q ≤ 0.05, log2 ratio ≤ -1)
Details in all cases: compound concentration: 200 uM; treatment time: 3 h
USP19 = target: T1, USP19 (UniProt O94966)
T1 sequence (whole entry): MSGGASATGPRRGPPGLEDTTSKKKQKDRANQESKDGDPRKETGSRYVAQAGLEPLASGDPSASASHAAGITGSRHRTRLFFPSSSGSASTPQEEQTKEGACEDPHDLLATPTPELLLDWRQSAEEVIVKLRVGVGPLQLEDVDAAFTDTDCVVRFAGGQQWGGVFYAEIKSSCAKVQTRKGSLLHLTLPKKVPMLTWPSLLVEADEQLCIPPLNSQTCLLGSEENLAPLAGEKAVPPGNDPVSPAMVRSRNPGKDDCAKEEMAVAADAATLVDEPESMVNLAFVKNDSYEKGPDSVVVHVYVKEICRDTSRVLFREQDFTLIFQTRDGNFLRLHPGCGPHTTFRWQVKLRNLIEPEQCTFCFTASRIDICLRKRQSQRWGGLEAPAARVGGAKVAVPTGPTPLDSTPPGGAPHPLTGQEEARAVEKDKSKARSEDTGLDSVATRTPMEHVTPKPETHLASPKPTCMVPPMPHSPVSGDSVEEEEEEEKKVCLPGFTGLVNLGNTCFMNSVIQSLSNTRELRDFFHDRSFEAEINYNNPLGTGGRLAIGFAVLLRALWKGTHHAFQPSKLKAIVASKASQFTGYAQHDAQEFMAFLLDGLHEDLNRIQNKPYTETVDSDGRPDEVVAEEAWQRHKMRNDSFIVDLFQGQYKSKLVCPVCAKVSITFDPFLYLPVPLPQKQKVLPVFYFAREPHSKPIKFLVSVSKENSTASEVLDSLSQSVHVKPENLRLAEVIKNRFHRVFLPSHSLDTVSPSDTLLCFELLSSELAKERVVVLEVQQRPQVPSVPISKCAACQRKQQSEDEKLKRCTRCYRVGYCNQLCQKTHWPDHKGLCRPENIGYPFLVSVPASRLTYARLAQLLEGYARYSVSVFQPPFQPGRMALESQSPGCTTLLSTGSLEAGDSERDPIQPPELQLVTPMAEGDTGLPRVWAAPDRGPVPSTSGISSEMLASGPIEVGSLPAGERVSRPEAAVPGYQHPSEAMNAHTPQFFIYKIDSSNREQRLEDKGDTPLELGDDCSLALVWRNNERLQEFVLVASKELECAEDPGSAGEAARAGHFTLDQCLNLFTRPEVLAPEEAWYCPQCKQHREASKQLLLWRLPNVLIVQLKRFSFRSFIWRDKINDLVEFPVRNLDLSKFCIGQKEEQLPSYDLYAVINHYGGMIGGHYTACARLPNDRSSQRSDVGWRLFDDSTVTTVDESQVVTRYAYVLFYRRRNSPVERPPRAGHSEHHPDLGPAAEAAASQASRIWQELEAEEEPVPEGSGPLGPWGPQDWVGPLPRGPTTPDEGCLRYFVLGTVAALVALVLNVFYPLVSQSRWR
Method in brief: (§1)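 HEK293T lysate, 495 µg per sample in Tris/CHAPS/IGEPAL buffer with protease inhibitors, was treated in triplicate with fragment at 200 µM or vehicle for 3 h and then with Biotin-Ahx-Ub-VS at 0.5 µM final for 1 h. Labelled DUBs were NeutrAvidin-enriched, digested with LysC and trypsin, and run by diaPASEF LC-MS/MS. Spectronaut label-free quantities were global-median-normalised, and values are average log2 fragment/vehicle ratios by unpaired t-test on proteins with ≥2 unique peptides.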

USP22 = target: T2, USP22 (UniProt Q9UPT9)
T2 sequence (whole entry): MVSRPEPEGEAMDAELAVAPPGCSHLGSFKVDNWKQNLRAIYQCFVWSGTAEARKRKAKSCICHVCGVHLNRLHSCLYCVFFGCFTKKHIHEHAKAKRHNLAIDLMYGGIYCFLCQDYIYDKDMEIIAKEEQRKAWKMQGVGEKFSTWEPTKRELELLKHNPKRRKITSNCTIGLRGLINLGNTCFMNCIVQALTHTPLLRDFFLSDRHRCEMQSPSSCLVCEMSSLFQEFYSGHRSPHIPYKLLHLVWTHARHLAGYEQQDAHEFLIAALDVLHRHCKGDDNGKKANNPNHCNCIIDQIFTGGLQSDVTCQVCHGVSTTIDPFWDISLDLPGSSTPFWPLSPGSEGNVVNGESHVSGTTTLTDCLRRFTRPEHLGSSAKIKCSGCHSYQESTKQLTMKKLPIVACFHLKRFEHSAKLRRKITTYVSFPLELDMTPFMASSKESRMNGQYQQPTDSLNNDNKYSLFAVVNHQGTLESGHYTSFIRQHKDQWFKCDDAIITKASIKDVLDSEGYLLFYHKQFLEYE
Method in brief: as §1

USP24 = USP24 (UniProt Q9UPU5)
Method in brief: as §1

USP25 = target: T3, USP25 (UniProt Q9UHP3)
T3 sequence (whole entry): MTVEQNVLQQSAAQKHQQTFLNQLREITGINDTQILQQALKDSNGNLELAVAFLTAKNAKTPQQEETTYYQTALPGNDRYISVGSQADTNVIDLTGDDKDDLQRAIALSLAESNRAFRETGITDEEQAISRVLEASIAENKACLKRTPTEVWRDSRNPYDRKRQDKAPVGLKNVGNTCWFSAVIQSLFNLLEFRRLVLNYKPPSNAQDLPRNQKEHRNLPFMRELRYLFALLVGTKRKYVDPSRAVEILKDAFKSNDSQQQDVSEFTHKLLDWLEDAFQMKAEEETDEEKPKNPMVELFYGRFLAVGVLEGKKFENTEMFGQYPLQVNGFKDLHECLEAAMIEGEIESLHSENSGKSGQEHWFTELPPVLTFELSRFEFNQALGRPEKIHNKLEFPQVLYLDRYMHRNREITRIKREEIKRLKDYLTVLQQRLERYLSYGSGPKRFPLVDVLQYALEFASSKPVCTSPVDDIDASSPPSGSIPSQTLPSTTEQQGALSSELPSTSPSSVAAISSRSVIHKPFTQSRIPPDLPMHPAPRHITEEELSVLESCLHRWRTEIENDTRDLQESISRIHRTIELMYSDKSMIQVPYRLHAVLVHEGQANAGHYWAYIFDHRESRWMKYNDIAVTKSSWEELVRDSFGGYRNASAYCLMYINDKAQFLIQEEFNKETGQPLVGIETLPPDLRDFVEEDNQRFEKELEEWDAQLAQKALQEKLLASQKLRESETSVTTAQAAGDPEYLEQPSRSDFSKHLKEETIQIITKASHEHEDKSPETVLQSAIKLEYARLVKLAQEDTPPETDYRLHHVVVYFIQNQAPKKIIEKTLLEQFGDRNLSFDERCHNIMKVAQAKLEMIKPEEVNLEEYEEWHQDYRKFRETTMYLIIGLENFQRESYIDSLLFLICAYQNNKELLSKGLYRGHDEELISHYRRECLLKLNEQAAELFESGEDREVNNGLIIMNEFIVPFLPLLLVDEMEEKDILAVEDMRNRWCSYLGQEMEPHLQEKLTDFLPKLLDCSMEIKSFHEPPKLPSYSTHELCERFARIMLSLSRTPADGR
Method in brief: as §1

USP28 = target: T4, USP28 (UniProt Q96RU2)
T4 sequence (whole entry): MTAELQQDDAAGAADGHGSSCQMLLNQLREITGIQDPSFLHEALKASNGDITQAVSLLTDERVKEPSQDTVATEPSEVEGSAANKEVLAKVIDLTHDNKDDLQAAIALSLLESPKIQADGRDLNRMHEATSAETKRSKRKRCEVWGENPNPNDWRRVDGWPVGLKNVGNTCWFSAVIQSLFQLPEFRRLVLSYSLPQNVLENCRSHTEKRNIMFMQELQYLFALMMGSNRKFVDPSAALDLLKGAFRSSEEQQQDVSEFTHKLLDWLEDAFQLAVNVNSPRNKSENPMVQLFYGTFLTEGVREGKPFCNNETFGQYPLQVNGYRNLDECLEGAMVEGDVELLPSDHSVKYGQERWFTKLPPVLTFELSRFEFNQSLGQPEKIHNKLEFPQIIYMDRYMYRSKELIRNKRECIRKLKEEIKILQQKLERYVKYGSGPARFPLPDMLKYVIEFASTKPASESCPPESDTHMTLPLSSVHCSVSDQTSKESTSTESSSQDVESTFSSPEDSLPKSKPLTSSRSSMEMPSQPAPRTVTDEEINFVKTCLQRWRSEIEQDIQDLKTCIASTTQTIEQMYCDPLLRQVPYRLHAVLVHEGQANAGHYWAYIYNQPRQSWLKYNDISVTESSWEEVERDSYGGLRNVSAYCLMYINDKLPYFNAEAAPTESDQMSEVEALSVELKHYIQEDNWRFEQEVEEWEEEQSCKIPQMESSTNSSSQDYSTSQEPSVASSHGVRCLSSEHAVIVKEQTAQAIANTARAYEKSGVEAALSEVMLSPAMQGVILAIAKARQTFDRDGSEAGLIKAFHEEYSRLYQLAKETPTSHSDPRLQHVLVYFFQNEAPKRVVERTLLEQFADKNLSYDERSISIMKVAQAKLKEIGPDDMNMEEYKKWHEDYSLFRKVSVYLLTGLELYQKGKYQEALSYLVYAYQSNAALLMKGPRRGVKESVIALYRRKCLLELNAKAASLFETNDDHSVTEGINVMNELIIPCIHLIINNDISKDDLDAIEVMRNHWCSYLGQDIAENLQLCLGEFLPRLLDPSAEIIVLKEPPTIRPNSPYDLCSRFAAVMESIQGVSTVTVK
Method in brief: as §1

Measured: log2 ratio of Biotin-Ahx-Ub-VS probe labelling

Sequence of USP24 (Q9UPU5 whole entry): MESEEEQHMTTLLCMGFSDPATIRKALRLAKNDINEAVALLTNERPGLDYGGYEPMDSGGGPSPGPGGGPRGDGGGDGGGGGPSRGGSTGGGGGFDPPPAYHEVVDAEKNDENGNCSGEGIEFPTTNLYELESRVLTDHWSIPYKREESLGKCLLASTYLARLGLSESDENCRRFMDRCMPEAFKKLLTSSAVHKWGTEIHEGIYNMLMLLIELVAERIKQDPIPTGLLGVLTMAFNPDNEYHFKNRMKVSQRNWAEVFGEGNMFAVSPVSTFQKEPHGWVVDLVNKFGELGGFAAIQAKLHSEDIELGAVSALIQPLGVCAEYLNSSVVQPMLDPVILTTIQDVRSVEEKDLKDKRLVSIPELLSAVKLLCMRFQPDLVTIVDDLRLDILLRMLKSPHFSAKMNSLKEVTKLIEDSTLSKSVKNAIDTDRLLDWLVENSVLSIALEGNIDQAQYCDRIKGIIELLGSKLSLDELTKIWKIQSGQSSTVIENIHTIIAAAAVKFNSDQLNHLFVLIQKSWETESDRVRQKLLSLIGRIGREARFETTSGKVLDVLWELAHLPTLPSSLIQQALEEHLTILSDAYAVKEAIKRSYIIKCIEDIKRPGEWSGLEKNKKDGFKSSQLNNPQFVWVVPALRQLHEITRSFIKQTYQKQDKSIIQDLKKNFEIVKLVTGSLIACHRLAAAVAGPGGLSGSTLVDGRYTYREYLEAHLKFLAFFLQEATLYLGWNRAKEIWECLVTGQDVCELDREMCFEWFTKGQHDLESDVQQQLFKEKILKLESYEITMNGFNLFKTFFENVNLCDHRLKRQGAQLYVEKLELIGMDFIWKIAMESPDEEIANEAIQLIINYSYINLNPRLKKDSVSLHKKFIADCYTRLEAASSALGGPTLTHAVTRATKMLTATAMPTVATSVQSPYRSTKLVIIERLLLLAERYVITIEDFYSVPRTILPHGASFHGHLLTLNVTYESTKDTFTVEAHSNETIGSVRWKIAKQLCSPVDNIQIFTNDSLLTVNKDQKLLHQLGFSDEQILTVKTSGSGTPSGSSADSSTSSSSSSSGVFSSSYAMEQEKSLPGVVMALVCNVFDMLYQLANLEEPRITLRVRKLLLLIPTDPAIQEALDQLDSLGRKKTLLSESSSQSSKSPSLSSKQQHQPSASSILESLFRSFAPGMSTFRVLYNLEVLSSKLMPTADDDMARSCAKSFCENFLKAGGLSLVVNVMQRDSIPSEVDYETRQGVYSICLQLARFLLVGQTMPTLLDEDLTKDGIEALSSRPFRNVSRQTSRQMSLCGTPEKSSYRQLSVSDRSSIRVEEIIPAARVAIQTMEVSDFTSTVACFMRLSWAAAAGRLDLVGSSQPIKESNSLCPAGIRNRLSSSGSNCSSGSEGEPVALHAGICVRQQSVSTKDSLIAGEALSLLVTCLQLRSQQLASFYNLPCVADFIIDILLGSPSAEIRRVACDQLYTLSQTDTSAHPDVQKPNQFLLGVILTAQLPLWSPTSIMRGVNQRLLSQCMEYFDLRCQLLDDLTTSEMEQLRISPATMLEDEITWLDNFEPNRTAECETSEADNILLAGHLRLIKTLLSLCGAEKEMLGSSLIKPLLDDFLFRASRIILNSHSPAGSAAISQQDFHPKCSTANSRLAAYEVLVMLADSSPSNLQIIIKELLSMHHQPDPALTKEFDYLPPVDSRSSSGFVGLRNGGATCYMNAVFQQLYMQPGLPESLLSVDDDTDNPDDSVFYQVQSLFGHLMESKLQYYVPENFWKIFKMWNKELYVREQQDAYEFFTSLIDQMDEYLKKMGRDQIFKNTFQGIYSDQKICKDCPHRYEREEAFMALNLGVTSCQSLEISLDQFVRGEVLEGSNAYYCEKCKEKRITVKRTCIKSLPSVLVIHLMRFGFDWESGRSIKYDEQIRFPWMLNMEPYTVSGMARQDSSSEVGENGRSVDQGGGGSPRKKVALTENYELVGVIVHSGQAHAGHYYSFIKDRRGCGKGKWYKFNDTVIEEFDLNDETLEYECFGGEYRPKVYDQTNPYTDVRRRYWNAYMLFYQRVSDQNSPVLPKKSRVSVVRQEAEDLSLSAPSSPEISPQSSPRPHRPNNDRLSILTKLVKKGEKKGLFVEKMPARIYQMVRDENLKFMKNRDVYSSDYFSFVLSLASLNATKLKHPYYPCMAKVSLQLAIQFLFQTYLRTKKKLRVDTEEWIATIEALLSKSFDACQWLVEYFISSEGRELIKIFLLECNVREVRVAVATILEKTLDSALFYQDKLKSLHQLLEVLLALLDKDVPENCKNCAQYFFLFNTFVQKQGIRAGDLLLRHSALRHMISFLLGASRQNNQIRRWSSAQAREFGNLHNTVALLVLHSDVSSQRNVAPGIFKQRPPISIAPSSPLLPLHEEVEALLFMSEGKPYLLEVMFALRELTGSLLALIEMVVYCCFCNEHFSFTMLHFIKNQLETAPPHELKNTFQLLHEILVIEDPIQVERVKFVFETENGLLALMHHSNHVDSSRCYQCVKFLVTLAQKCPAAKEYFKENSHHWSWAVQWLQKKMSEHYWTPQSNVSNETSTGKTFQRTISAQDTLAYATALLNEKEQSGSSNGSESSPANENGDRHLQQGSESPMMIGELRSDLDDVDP

O=C(O)C1Cc2ccccc2CN1C(=O)CCl (stereo not given)
inactive: USP19 -0.32 | USP22 0.112 | USP24 -0.348 | USP25 -0.37 | USP28 -0.576
